Bioassay records: PubChem, National Center for Advancing Translational Sciences (NCATS)
Rows were chosen to be rich in hits. Some 12% of all compounds tested hit in one or more screens of this group.
Sfp inh = qHTS Assay for Inhibitors of Bacillus subtilis Sfp phosphopantetheinyl transferase (PPTase). Potency, µM, inactives show largest response in the series, negative = inhibition, most hits filed as inhibitors. Biochemical Sfp PPTase activity, qHTS. AID 1490, 2009. hit rate 3.5% among 310,000;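 also: the enzyme is Sfp with the accession as filed and its product quenches rhodamine fluorescence; 0% = enzyme reaction without inhibitor and -100% = no enzyme wells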
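After 15 min at room temperature with compound, 15 nM Sfp received 5 uM rhodamine-CoA plus 12.5 uM BHQ-2-ybbR (50 mM Hepes pH 7.6, 10 mM MgCl2). Rate came from the fluorescence difference over 30 min, ex 525/em 598 nm.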
JMJD2A Tudor = qHTS Assay for Inhibitors of JMJD2A-Tudor Domain | hit rate 4.4% among 390,000 | AID 504339, 2011 | Potency, µM (series often up to 114 µM), without a hit: at the top dose activity change, negative = inhibition, usual class: inhibitors | Lysine-specific demethylase 4A (Homo sapiens), O75164 | AlphaScreen JMJD2A-Tudor / H3K4me3 peptide binding; also: % is scaled to controls: 0 for no effect and ±100 for the full control effect; nearly all actives have a fitted effect of over 50% in size
HP1b binding inh = HTS for Inhibitors of HP1-beta Chromodomain Interactions with Methylated Histone Tails; Chromobox protein homolog 1 (Homo sapiens), P83916; AlphaScreen HP1-beta / biotin-H3K9me3 peptide binding; Potency, µM (doses to about 114 µM), without a hit: top-dose activity change, negative = inhibition, actives largely listed as inhibitors; hit rate 0.56% among 390,000; AID 540317, 2011; also: nearly all actives have a fitted effect of over 70% in size
Target sequence (P83916 whole entry, looked up): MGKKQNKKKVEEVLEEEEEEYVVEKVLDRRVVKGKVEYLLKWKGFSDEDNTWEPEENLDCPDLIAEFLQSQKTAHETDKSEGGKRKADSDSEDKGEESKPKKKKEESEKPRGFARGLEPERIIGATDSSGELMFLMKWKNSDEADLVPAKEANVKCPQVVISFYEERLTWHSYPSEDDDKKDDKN
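AlphaScreen: HP1-beta (50 nM) preformed 30 min with biotin-H3(1-18)K9me3 peptide (50 nM) in PBS pH 7.4, 0.01% Tween-20. Compound added for 30 min at RT, then streptavidin donor/nickel chelate acceptor beads (10 ug/mL) for 30 min.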
BAZ2B block = qHTS Assay for Inhibitors of BAZ2B; AlphaScreen BAZ2B-H3K14Ac peptide displacement; Potency, µM (top dose mostly 114 µM), inactives show at the top dose activity change, negative = inhibition, usual class: inhibitors; hit rate 4.4% among 360,000; also: % is scaled to controls: 0 for no effect and ±100 for the full control effect; nearly all actives have a fitted effect of over 60% in size
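AlphaScreen displacement: compounds (up to 110uM) incubated 30 min at room temperature with a preformed 50 nM BAZ2B/50 nM biotinylated H3K14Ac peptide complex in PBS pH 7.4 with Tween-20. Donor and acceptor beads at 10 ug/mL final added, 20 min light-protected before reading.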
G9a block = qHTS Assay for Inhibitors of Histone Lysine Methyltransferase G9a. hit rate 8.8% among 350,000. Histone-lysine N-methyltransferase EHMT2 (Homo sapiens), Q96KQ7. Potency, µM (top dose mostly 102 µM), for inactives: at the top dose activity, negative = inhibition, most hits filed as inhibitors. G9a H3K9 monomethylation, AlphaScreen, 2 h. AID 504332, 2011; also: % is scaled to controls: 0 for no effect and ±100 for the full control effect; nearly all actives have a fitted effect of over 75% in size
Target sequence (Q96KQ7 913-1193 limits assumed): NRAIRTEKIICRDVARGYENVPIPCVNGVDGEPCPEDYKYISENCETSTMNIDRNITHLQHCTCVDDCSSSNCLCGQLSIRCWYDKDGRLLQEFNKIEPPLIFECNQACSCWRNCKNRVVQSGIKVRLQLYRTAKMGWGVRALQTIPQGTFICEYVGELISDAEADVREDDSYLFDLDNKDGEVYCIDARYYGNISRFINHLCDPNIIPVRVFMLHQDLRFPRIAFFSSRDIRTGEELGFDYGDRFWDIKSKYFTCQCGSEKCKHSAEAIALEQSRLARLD
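Using a bead-based AlphaScreen, monomethylated H3K9 product from 2 h room-temperature reactions (G9a 20 nM, peptide 500 nM, SAM 20 uM) was detected with 0.5 ug/mL rabbit anti-H3K9me1 antibody.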
* hit, by the source's call; ? = inconclusive; . = no result shown; [ ] = remark or other dose. Calls follow the shape of the dose curve; as a rule, active = well fitted curve in the direction sought with a large enough effect; inconclusive = small, poorly fitted or top-dose-only effect, or another doubt; inactive = no such curve, though single readings can be large; an effect the other way counts as inactive or inconclusive. Potency is read from the fitted curve at half-maximal effect.

SMILES | Sfp inh | JMJD2A Tudor | HP1b binding inh | BAZ2B block | G9a block
COc1ccc(-c2n[nH]c(=S)o2)c(OC)c1 | ? | 79µM* | 52% | -37% | ?
Cc1ccc(OCCCN2C(=O)C(=O)c3cc(C)ccc32)cc1 | -3% | -9% | ? | -19% | -4%
COc1ccc(Cl)cc1NS(=O)(=O)c1ccc2[nH]c3c(c2c1)CCCC3 | . | ? | 0% | -37% | ?
COc1ccc(NC2SC(=O)N(CC(=O)O)C2=O)cc1 (stereo not given) | -6% | 79µM* | 8% | -28% | 40µM*
Fc1ccc(-c2n[nH]c(=S)n2/N=C/c2c[nH]c3ccccc23)cc1 | -4% | ? | 20% | 8% | 1.8µM*
O=C(c1ccc(F)cc1)c1ccc(OCC(=O)N2CCOCC2)cc1 | . | 1% | 42% | . | .
CCOC(=O)C1(Cc2ccc(Cl)cc2)CCN(C(=O)c2cnc(C)cn2)CC1 | 5% | -11% | 21% | -17% | 15%
COc1cc(NC(=O)Cc2ccc(F)cc2)cc(OC)c1OC | -8% | 4% | 30% | -12% | -36%
O=S(=O)(Nc1ccc(-c2ccc(NS(=O)(=O)c3ccccc3)cc2)cc1)c1ccccc1 | . | -9% | 12%[57 µM] | . | .
N=C1S/C(=C\c2cccc3ccccc23)C(=O)N1c1ccc(F)cc1 | 1% | -33% | -22% | -29% | -16%
CC(C)(C)Nc1nc(Oc2ccc(=O)n(-c3ccccc3)n2)nc(N2CCOCC2)n1 | 9% | -11% | 5% | 9% | -43%
CC(=O)C1=C(C)OC(N)=C(C#N)C1c1cc2cccc(C)c2nc1Cl (stereo not given) | -17% | -19% | 38% | 5%[57.1 µM] | ?
CCOc1ccc2nc(SCC(=O)Nc3ccc4[nH]c(=O)[nH]c4c3)[nH]c2c1 | . | -26% | 7% | ? | 40µM*
C#CCSc1nnc(-c2ccc([N+](=O)[O-])cc2)o1 | 8% | -23% | 7% | -31% | 50µM*
CCCN(CCC)C(=O)Cn1c(=O)n(-c2ccc(OC)cc2)c(=O)c2ccc(C(=O)NCc3ccc(C)cc3)cc21 | . | -18% | 14% | . | 4%[59 µM]
O=C(O)CC(NC(=O)C12CC3CC(CC(C3)C1)C2)c1cc([N+](=O)[O-])ccc1Cl (stereo not given) | -17% | 56µM* | -1% | -38% | -15%
Cc1cc(-n2c(SCC(=O)NCCC3=CCCCC3)nc3n[nH]c(C)c3c2=N)ccc1Cl | 16% | -23% | 18% | -15% | 3%[59 µM]
CC1CCN(S(=O)(=O)c2cccc(-c3nnc(-c4cccnc4)o3)c2)CC1 | 17% | 28µM* | -10% | 0% | 22%[59 µM]
O=c1[nH]nc(N=Nc2c(O)[nH]c3ccc(F)cc23)c(=O)[nH]1 | . | -10%[11.4 µM] | 23% | . | .
CC1CCN(CCCn2c(=S)[nH]c3c(sc4ccccc43)c2=O)CC1 | -23% | ? | 1% | -25% | 8.9µM*
O=C1CCCC(O)=C1N=Nc1c(Cl)cc(C(F)(F)F)cc1Cl | ? | ? | -7% | 71µM* | .
CCOC(=O)c1c(NC(=O)c2noc3c2CCCC3)sc(C)c1C | 32µM* | . | . | -3% | 28µM*
CC(C)c1ccc(NC(=O)c2cnn3c(C(F)F)cc(-c4ccccc4)nc23)cc1 | . | -16% | -13% | -32% | -21%[59 µM]
COc1ccccc1-n1c(C)c(C(C)=O)c2cc(O)ccc21 | 4% | -24% | 5% | -38% | 7%
COc1ccccc1Nc1nc(N)nc(CN2CC(C)CC(C)C2)n1 (stereo not given) | 18% | -8% | 28% | ? | 10µM*
SMILES | Sfp inh | JMJD2A Tudor | HP1b binding inh | BAZ2B block | G9a block
Cc1ccc2c(c1)nnn2C1CCN(CC(=O)NCCc2nc3ccccc3[nH]2)CC1 | 10% | -6% | 25% | 4% | 1%
CC(=O)OCC1=C(C(=O)O)N2C(=O)C(NC(=O)CCn3nc(C(F)(F)F)c(Br)c3C3CC3)C2SC1 (stereo not given) | -3% | -21% | 2% | 0% | 40µM*
CCOC(=O)N1CCC(N2CCN(c3ccccc3)CC2)CC1 | 11% | -21% | 19% | -36% | -86%
COC(=O)C(C)Sc1nnc2cc(C)c3cc(C)cc(C)c3n12 (stereo not given) | . | -18% | 30% | ? | 8.9µM*
Cc1ccc(/C=C2/N=C(c3ccccc3)NNC2=O)cc1 | 21% | -34% | 12% | -20% | 14µM*
COCCCNC(=O)c1nn(C)c2c1CS(=O)(=O)c1ccccc1-2 | . | -10% | 27% | -3% | -19%[59 µM]
O=C(Nc1nc2c(s1)CCCC2)c1cc(-c2ccccc2)nc2ccccc12 | -10% | -32% | -4% | -33% | 13µM*
Cc1cccc(-n2c(C)nc3cc(C(=O)NCc4ccc5c(c4)OCO5)ccc32)c1 | -18% | -34% | 4% | ? | 45µM*
COc1ccc2c(c1)c(=O)oc1cc(OCC(=O)N3CCc4ccccc4C3)ccc12 | ? | 56µM* | 1% | 40µM* | 3.2µM*
CCc1ccc(S(=O)(=O)c2nnn3c2nc(NC2CCCC2)c2sccc23)cc1 | . | 9% | 46% | -3% | -5%[59 µM]
CCCCNCC1CCCO1 (stereo not given) | 12% | -6% | 16%[57 µM] | -6% | 7%
CCCCCC1CC(CC(=O)NC(=S)Nc2ccccc2Cl)C(=O)O1 (stereo not given) | 17% | -16% | 21% | -18% | 7%
CCc1cccc(N2C(=O)CSC23C(=O)N(Cc2ccccc2F)c2ccccc23)c1 (stereo not given) | . | -18% | 39% | -18% | -31%[59 µM]
CCOC(=O)N1CCC(NC(=O)C2CCN(C(=O)N3CCOc4ccccc43)CC2)CC1 | -6% | 100µM* | 3% | 30% | 0%[12.7 µM]
COc1ccc(C(=O)NCc2ccc3[nH]c(C)cc3c2)cc1OC | -25% | -30% | 24% | ? | 35µM*
O=C(NCCc1ccccc1)c1ccc(-c2ccccc2Cl)o1 | 6% | 25% | 9% | -14% | 45µM*
Cc1ccc(-n2nc3ccc(NC(=O)c4ccc5c(c4)OCO5)cc3n2)cc1 | 3% | -14% | 17% | -6% | 71µM*
CCOc1cc(N2CCOCC2)c(OCC)cc1NC(=O)c1c(-c2ccccc2)noc1C | . | ? | -15% | 45µM* | -6%[2.33 µM]
COc1ccc(CNCc2cc(C)c(OC)cc2C)c(OC)c1 | -11% | 20µM* | ? | 50µM* | .
O=C(NCc1ccc2c(c1)OCO2)c1ccc2c(c1)OCO2 | -8% | -17% | 24% | -15% | 39%[12.7 µM]
CCn1c(=O)cc(SCC(=O)N2CCN(c3cc(C)ccc3C)CC2)c2ccccc21 | . | -34% | 9% | -29% | ?
